The whole screen tested about 1,900 compounds, of which about 1,600 (84%) were called active.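 Rule for the calls: active = mean activation above a set limit taken from the primary screen (cut at about 8% in these data); inactive = the rest.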 The set was probably picked from earlier hits. Not all results are given here.
Experiment: FXN GAA850 promoter activators in reporter cells, confirmation, cell-based, luminescence, HEK293 lucGAA850, triplicate (AID 588351);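 note: 0% = DMSO wells and 100% = 10 µM SAHA wells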
Conditions: HEK293 lucGAA850 FXN promoter luciferase reporter, 24 h; at 6 µM; stronger effect = higher value; 100% = activation by SAHA

SMILES	activation
CN1C(=O)/C(=C\c2cc(Br)cs2)c2ccccc21	38.3% (active)
N#CCSc1nc2ccccc2c(=O)n1-c1ccccc1	16.2% (active)
Cc1ccc(-n2c(C)cc(/C=C(\C#N)C(=O)NCC3CCCO3)c2C)cc1 (centres undefined)	41.3% (active)
Cc1c(-c2ccccc2)nc(N)c(C#N)c1-c1cccs1	14.5% (active)
O=C(NCc1ccco1)c1ccc(Cn2c(=O)c3sccc3n(Cc3ccc(F)cc3)c2=O)cc1	6.19% (inactive)
COc1ccc(N(CCC#N)S(=O)(=O)c2ccc(Cl)cc2)cc1	3.78% (inactive)
O=C(CSc1cccc2cccnc12)N/N=C/c1cccnc1	10.9% (active)
CCCNC(=O)c1c(Cl)cnn1-c1ccc(C)cc1	31.2% (active)
CN(C)S(=O)(=O)c1ccc2oc(SCC(=O)Nc3ccccc3F)nc2c1	44.6% (active)
Cc1ccc(C(=O)NNc2ncnc3ccccc23)cc1	25.9% (active)
COc1ccc2[nH]c(=O)c(CN(Cc3nnnn3CCc3ccccc3)CC3CCCO3)cc2c1 (centres undefined)	5.82% (inactive)
Cc1cc(=O)oc(C)c1C(=O)NCc1ccc(F)cc1	4.06% (inactive)
CCCCCOc1ccc(CSC2=NCCN2)cc1[N+](=O)[O-]	38.6% (active)
Cc1ccc(-c2c3c(=O)n(C)c(=O)n(C)c3cn2-n2cnnc2)cc1	19% (active)
CC(C)(C)c1ccc(C(=O)NCc2ccco2)cc1	44.1% (active)
CC(C)c1ccc(NS(=O)(=O)c2cn(C)c(=O)n(C)c2=O)cc1	5.44% (inactive)
c1ccc(-c2cc(-c3ccccc3)[nH]n2)cc1	43% (active)
CC1(Cc2cccc(C#N)c2)C(=O)Nc2ccc(-c3cccc(C(F)(F)F)c3)cc21 (centres undefined)	10.7% (active)
O=C(Nc1nnc(S(=O)(=O)N2CCCCCC2)s1)c1cccc(Br)c1	16.8% (active)
CSc1nc(N)c(C#N)c(-c2ccccc2Cl)c1C#N	21.1% (active)

SMILES	activation
Nc1ccc(C(=O)Nc2ccccc2N)cc1	55.7% (active)
Cc1nnc(Sc2nc3c(c(=O)[nH]c(=O)n3C)n2Cc2ccccc2)s1	5.05% (inactive)
Cn1c(CCN2CCCCCC2)nc2cc(NC(=O)Nc3ccccc3)ccc21	32.6% (active)
CC(C)(C)C(=O)c1cnc(Nc2ccccc2)s1	49.2% (active)
C=C1c2c(Cl)ccc(O)c2C(O)=C2C(=O)[C@]3(O)C(O)=C(C(N)=O)C(=O)[C@@H](N(C)C)[C@@H]3[C@@H](O)C12 (some centres undefined)	15.5% (active)
Cc1cc(C)n2nc(CNS(=O)(=O)c3c(F)c(F)c(F)c(F)c3F)nc2n1	20.7% (active)
CCC1(CC)Cc2ccccc2-c2nc(CCl)[nH]c(=O)c21	1.84% (inactive)
O=C(CC1NCCc2ccccc21)Nc1cccc(Cl)c1 (centres undefined)	26.7% (active)
O=C(Nc1ccc2c(c1)OCCO2)c1cnccn1	25.8% (active)
O=C(NC1CCCC1)c1cc(-c2ccccc2)on1	67.8% (active)
CC[C@]1(C(=O)OC)[C@H]2C(=O)N(Cc3ccccc3)C(=O)[C@H]2[C@H]2CN=C(SCc3ccc(C#N)cc3)N21	11% (active)
COc1ccc(-n2cc(-c3ccccc3)c3c(=S)nc[nH]c32)cc1	11% (active)
O=C1N=C(N2CCCC2)S/C1=C\c1cccc(Br)c1	20.9% (active)
Fc1ccccc1/C=N/Nc1cc(N2CCCCC2)ncn1	43.1% (active)
Cc1ccc(C2Nc3cccc4cccc(c34)N2)cc1	12.4% (active)
COc1cc(/C=N/Nc2nc3ccccc3s2)ccc1O	34.8% (active)
O=c1[nH]cnc2c1c(-c1ccccc1)cn2-c1ccc(F)cc1	9.89% (active)
CCN(C[C@H]1N[C@@](CC)(C(=O)OC)[C@H]2C(=O)N(Cc3ccccc3)C(=O)[C@@H]12)S(=O)(=O)c1ccc(C(F)(F)F)cc1	10.5% (active)
Cc1cc(OCc2cc(C(=O)NCc3cc(C(C)C)no3)no2)cc(C)c1Cl	30.7% (active)

From PubChem BioAssay AID588351 (The Scripps Research Institute Molecular Screening Center, 2011)
